# CCHF vOTU inh-1 = CCHFV vOTU protease inhibition | Pep-AMC fluorescence | inhibition, % at 11.5 µM | 370,000 compounds, 0.55% hits
# RecA intein inh = blocks M. tuberculosis RecA intein splicing; inhibition, % (concentration not given with the values); 290,000 compounds, 0.75% hits; P9WHJ3; AID 2221; cell-free RecA intein splicing, fluorescence; in the data active means inhibition above about 30%
# Target sequence (P9WHJ3 whole entry, looked up): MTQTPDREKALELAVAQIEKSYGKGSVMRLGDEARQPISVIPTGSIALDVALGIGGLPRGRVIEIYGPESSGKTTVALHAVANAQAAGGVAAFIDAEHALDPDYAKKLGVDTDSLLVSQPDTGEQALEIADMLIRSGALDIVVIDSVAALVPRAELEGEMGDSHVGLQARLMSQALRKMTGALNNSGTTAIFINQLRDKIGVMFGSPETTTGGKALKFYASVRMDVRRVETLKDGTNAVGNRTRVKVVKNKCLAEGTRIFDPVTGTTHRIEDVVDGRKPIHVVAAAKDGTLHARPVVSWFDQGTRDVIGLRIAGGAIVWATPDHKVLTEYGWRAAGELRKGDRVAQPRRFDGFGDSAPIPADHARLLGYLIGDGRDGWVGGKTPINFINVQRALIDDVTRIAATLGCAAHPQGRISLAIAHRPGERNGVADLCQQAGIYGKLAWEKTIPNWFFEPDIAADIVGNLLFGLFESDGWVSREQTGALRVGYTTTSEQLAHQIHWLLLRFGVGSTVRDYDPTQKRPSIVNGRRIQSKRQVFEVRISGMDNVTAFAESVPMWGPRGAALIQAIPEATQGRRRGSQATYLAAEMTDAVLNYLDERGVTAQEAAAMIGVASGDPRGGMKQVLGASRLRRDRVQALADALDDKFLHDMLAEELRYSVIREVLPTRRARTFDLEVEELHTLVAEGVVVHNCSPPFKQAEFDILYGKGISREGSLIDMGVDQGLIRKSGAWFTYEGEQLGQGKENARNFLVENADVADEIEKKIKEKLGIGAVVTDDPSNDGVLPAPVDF
# FBA Mtb inh = Mtb fructose-bisphosphate aldolase inhibition; P9WQA3; purified M. tuberculosis FBA, fluorescence read-out; inhibition, % at 1 µM; 360,000 compounds, 2.3% hits; in the data active means inhibition above about 27%
# GDH-TPI counter = counter-screen for M. tuberculosis FBA inhibitors: GDH-TPI coupled enzymes; inhibition, % at 4.8 µM; GDH-TPI coupled enzyme counterscreen, NADH absorbance; AID 588335; 360,000 compounds, 1.2% hits
# CCHF vOTU inh-2 = confirmation of CCHF virus vOTU protease inhibitors. Recombinant CCHFV vOTU, Pep-AMC fluorescence. shares compounds with CCHF vOTU inh-1. 1,900 compounds, 17% hits. inhibition, % at 11.5 µM
# A number is an active result; - = inactive; . = no result shown. A selection: hits, their analogues and other compounds. The true share with any hit is near 4.2%. Unless noted, no stated cut-off is given here; in the data, active means inhibition above about 30%; inactive means the rest.
SMILES,CCHF vOTU inh-1,RecA intein inh,FBA Mtb inh,GDH-TPI counter,CCHF vOTU inh-2
Cc1ccc(NS(=O)(=O)c2cccc3cccnc23)c(Cl)c1,37,-,-,-,-
O=C(CSc1nncs1)Nc1ccc(Cl)cc1C(F)(F)F,-,-,-,-,.
CCc1nnc(N/N=C/c2ccc(-c3ccc([N+](=O)[O-])cc3)o2)n1N,65,-,-,-,-
O=C1c2ccccc2C(=O)N1CC1=NCCc2ccccc21,39.4,-,-,-,-
CCN1CCN(c2oc(-c3ccccc3C)nc2S(=O)(=O)c2ccccc2)CC1,35.5,.,-,-,-
O=C(NCc1ccccn1)c1cccc(S(=O)(=O)Nc2ccccc2Cl)c1,-,.,-,-,.
C=CC[C@H](CC(=O)OC(C)(C)C)C(=O)OC[C@H]1CCCN1C(=O)[C@H](CC=C)CC(=O)NCCO,-,.,-,-,.
CNCCCOc1ccc(C)cc1Br,29.7,-,-,-,-
CCOc1ccccc1/C=N/Nc1ccnc(=O)[nH]1,-,-,-,-,.
CCCCCCCCN1C(=O)[C@@H](CC(=O)NCc2cccs2)C[C@@]2(C(=O)OC)C1=C[C@H](C(C)C)O[C@@H]2C1CC1,38.9,.,.,.,-
Nc1ccc2ccc(N)cc2c1,34,.,.,.,-
CCOC(=O)C1(CCc2ccccc2)CCN(C(=O)c2occc2C)CC1,32,-,-,-,-
Cn1cnnc1SCC(=O)NNC(=O)c1ccc([N+](=O)[O-])cc1,-,.,-,-,.
COC(=O)[C@]12C[C@H](CC(=O)N3CCC(c4ccccc4)CC3)C(=O)N(Cc3ccc4c(c3)OCO4)C1=C[C@H](C(C)(C)C)O[C@@H]2C,30,.,.,.,-
COc1cccc(NP(=O)(Oc2ccccc2)Oc2ccccc2)c1,30,-,-,-,-
CCCc1cc2c(cc1N(C)S(=O)(=O)c1ccccc1)OCO2,-,.,-,-,.
O=C(O)c1ccccc1NS(=O)(=O)c1ccc(N/N=C/c2ccc(O)c(O)c2)c([N+](=O)[O-])c1,42,.,-,46,46
O=C(O)c1cccc(Cn2c(Cl)c(/C=N/NC(=O)c3cc4ccccc4cc3O)sc2=O)c1,30,-,-,59,-
COc1cc(C(=O)NCC2CCCO2)cc(OC)c1OC (stereo not given),-,-,-,-,.
CN(C)c1ccc(/C=N/NC(=O)c2ccc3c(c2)OCCO3)cc1,-,-,-,-,.
CN1C/C(=C/c2ccccc2)N2C(=O)C[C@@H](c3ccccc3)N=C12,-,.,.,.,.
CCCCCCCCN1C(=O)[C@@H](CC(=O)N2CCCCC2)C[C@@]2(C(=O)OC)C1=C[C@H](C(C)C)O[C@@H]2C1CC1,31.6,.,.,.,-
COC(=O)[C@]12C[C@H](CC(=O)NCCC(C)C)C(=O)N(CCC3=CCCCC3)C1=C[C@H](C(C)(C)C)O[C@@H]2C,30,.,.,.,-
CCn1cc(/C=C(\NC(=O)c2cc(OC)c(OC)c(OC)c2)C(=O)NCCCN2CCOCC2)c2ccccc21,-,-,-,-,.
COc1cc(/C=N\Nc2nncn2N)ccc1OC(C)=O,89.7,-,-,-,-
SMILES,CCHF vOTU inh-1,RecA intein inh,FBA Mtb inh,GDH-TPI counter,CCHF vOTU inh-2
CC(C)C[C@H]1COc2cccc(F)c2S(=O)(=O)N1Cc1cn(CC2CCCCC2)nn1,-,.,.,.,.
COc1ccc(-c2cn3cccnc3n2)cc1NS(=O)(=O)c1ccccc1,-,-,-,-,.
CCOc1ccc(/C=C2\CCC(C3CCCC3)C2=O)cc1 (stereo not given),-,-,-,-,.
Nc1ccc(CCCC(=O)NCc2cccnc2)cc1,-,.,-,-,.
Cn1cccc1/C=N/N1CCN(c2ccccc2)CC1,-,-,-,-,.
O=S1(=O)c2ccc(Br)cc2OC[C@@H](Cc2ccccc2)N1Cc1cn(Cc2ccc(C(F)(F)F)cc2)nn1,-,.,.,.,.
Cc1cc(C)c2c(N)c(C(=O)c3cccc(Cl)c3)sc2n1,-,-,-,-,.
O=C(Cn1cc([N+](=O)[O-])cn1)N1CCN(Cc2ccc3c(c2)OCO3)CC1,-,.,-,-,.
CCOC(=O)[C@]12CCCC=C1N(CCCOC)C(=O)[C@@H]2CC(=O)NCCCCc1ccccc1,-,.,.,.,.
CC[C@@H]1C=C(C(=O)O)[C@H](c2ccc(Cl)cc2)N1S(=O)(=O)c1ccc(C)cc1,32.2,.,-,-,-
CC(CN1CCOCC1)OC(=O)c1ccccc1Br (stereo not given),32,-,-,-,-
CCc1nn(CC(=O)NCCCN(CC)Cc2ccccc2)c(=O)c2cc3sccc3n12,35,-,-,-,-
CCOC(=O)C1CCCN(C(=O)c2cccc(S(=O)(=O)N(Cc3ccccc3)c3ccccc3OC)c2)C1 (stereo not given),36,-,-,-,-
CCC(=NCC1CCCO1)c1c(O)n(Cc2ccccc2)c(=O)[nH]c1=O (stereo not given),33.2,-,-,-,-
C/C(=C\C(=O)c1ccccc1)Nc1ccc(O)cc1,76,-,-,-,-
CCN(CC)c1ccc(CNc2nc3ccccc3n2CCN2CCCCC2)cc1,29.6,-,-,-,-
NC(Cc1ccc(Cl)cc1)c1csc(Nc2ccc(-c3ccccc3)nn2)n1 (stereo not given),-,.,-,-,.
CN(C)c1ccc(C=c2c3ccccc3n3c2c2c([n+]3C)CCCC2)cc1,35,.,-,-,-
CCc1nnc(N/N=C/c2cc(C)c(C)cc2C)n1N,74,-,-,-,-
CCOC(=O)C(=CNc1cc(C)nn1-c1ccc(C)cc1)C(=O)OCC,30,-,-,-,-
COC1C(OC(=O)/C=C/C=C/C=C/C=C/C(=O)O)CCC2(CO2)C1C1(C)OC1CC=C(C)C (stereo not given) (tested in a mixture with another compound),30,.,-,64,-
Cn1c(=O)c2c(-c3ccc(OC(F)F)cc3)cc(-c3ccccc3)nc2n(C)c1=O,.,-,.,.,.
O=c1[nH]c2cc(O)ccc2c2ccccc12,-,.,-,-,.
Cc1sc2ncnc(N3CCN(C(=O)c4ccco4)CC3)c2c1C,-,-,-,-,.
CC(=O)N1c2ccccc2N=C(c2ccc(C(F)(F)F)cc2)C1C(=O)NC(C)C (stereo not given),30,.,.,.,-
SMILES,CCHF vOTU inh-1,RecA intein inh,FBA Mtb inh,GDH-TPI counter,CCHF vOTU inh-2
C#CCNC(=O)c1csc([C@@H]2O[C@H](CO)[C@@H](O)[C@H]2O)n1,-,.,-,-,.
Cc1nc2scc(C)n2c(=O)c1S(=O)(=O)Nc1ccc(OC(F)(F)F)cc1,39.5,-,-,-,-
Cc1nnc(N/N=C/c2ccc(-c3ccccc3F)o2)n1N,79,-,-,-,-
O=S(=O)(Nc1cccc(-c2cn3cccnc3n2)c1)c1ccc(-c2ccccc2)cc1,-,-,-,-,.
CCCn1c(SCC(=O)Nc2ccc(Cl)cn2)nnc1C1CC1,34.3,-,-,-,-
COc1cc(N(C)C)ccc1C=c1c2ccccc2n2c1cc(-c1ccccc1)[n+]2C,34,.,-,-,-
Cc1ccc([C@H]2C[C@@H](O)[C@H](n3cc(-c4ccc(F)cc4)nn3)CN2C(=O)C2CCCCC2)cc1,31.3,.,-,-,-

# Assay outcomes (PubChem)
